Assay results reported in PubChem BioAssay AID1159580 (chemical genetic matrix, 2015).
Several values for one entry are separate records, joined by “and”; a condition that tells them apart may be missing. Identical values can stand only once. The whole screen tested about 5,500 compounds, of which about 2,000 (36%) were called active. Inconclusive results (about 18%) are left out. The list shows a part of the results. Unmarked numbers belong to inactive results. Cut-off read from the data, not from the text of the source: active = normalized growth mostly below about 0.91 (no sharp cut-off); inconclusive = no clear call, values can overlap the other calls; inactive = mostly above about 0.92.

Test: chemical genetic growth profiling, strain panel (AID 1159580);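 note: tested at 20 µM; growth read once vehicle control cultures reached saturation at 30 °C; 1 = growth at the plate median or of vehicle wells; lower values mean less growth of the strain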
Details: growth OD

NCCc1ccc(O)cc1 gave a normalized growth (S. cerevisiae deletion strains, locus YJR075W, strain HOC1, hits give low values) of 1.01, a normalized growth (S. cerevisiae deletion strains, locus YKL009W, strain mrt4, hits give low values) of 0.992 and a normalized growth (S. cerevisiae deletion strains, locus YKL068W, hits give low values) of 0.994. For the same molecule, the normalized growth (S. cerevisiae deletion strains, locus YKL085W, strain MDH1 (second series), hits give low values) was 0.996, the normalized growth (S. cerevisiae deletion strains, locus YKL085W, strain MDH1, hits give low values) was 0.996 and the normalized growth (S. cerevisiae deletion strains, locus YKL160W, strain elf1, hits give low values) was 1.01. The normalized growth (S. cerevisiae deletion strains, locus YKL190W, strain CNB1, hits give low values) was 1.01, the normalized growth (S. cerevisiae deletion strains, locus YKR001C, strain vps1, hits give low values) was 0.978 and the normalized growth (S. cerevisiae deletion strains, locus YKR026C, strain gcn3, hits give low values) was 0.972. It also gave a normalized growth (S. cerevisiae deletion strains, locus YKR091W, strain srl3, hits give low values) of 0.986, a normalized growth (S. cerevisiae deletion strains, locus YLL001W, strain dnm1, hits give low values) of 0.982 and a normalized growth (S. cerevisiae deletion strains, locus YLL026W, hits give low values) of 0.985. The normalized growth (S. cerevisiae deletion strains, locus YLL041C, strain sdh2, hits give low values) was 0.978, the normalized growth (S. cerevisiae deletion strains, locus YLR027C, strain aat2, hits give low values) was 0.984 and the normalized growth (S. cerevisiae deletion strains, locus YLR039C, strain RIC1, hits give low values) was 1.02. It also gave a normalized growth (S. cerevisiae deletion strains, locus YLR058C, strain SHM2, hits give low values) of 1.01, a normalized growth (S. cerevisiae deletion strains, locus YLR102C, strain apc9, hits give low values) of 0.999 and a normalized growth (S. cerevisiae deletion strains, locus YLR113W, strain HOG1, hits give low values) of 0.973. The normalized growth (S. cerevisiae deletion strains, locus YLR221C, strain rsa3, hits give low values) was 0.951, the normalized growth (S. cerevisiae deletion strains, locus YLR258W, strain gsy2, hits give low values) was 0.985 and the normalized growth (S. cerevisiae deletion strains, locus YLR262C, strain YPT6 (second series), hits give low values) was 0.976. For the same molecule, the normalized growth (S. cerevisiae deletion strains, locus YLR262C, strain YPT6, hits give low values) was 1.02, the normalized growth (S. cerevisiae deletion strains, locus YLR268W, strain sec22, hits give low values) was 0.993 and the normalized growth (S. cerevisiae deletion strains, locus YLR320W, strain mms22, hits give low values) was 0.962. For the same molecule, the normalized growth (S. cerevisiae deletion strains, locus YLR330W, strain CHS5, hits give low values) was 1.01, the normalized growth (S. cerevisiae deletion strains, locus YLR342W, strain FKS1 (second series), hits give low values) was 1 and the normalized growth (S. cerevisiae deletion strains, locus YLR342W, strain FKS1, hits give low values) was 0.98. It also gave a normalized growth (S. cerevisiae deletion strains, locus YLR357W, strain rsc2, hits give low values) of 0.956, a normalized growth (S. cerevisiae deletion strains, locus YLR370C, strain arc18, hits give low values) of 0.984 and a normalized growth (S. cerevisiae deletion strains, locus YLR371W, strain rom2, hits give low values) of 0.981. For the same molecule, the normalized growth (S. cerevisiae deletion strains, locus YLR384C, strain iki3, hits give low values) was 0.958, the normalized growth (S. cerevisiae deletion strains, locus YLR418C, strain cdc73, hits give low values) was 1.02 and the normalized growth (S. cerevisiae deletion strains, locus YML016C, strain PPZ1, hits give low values) was 1. It also gave a normalized growth (S. cerevisiae deletion strains, locus YML032C, strain rad52, hits give low values) of 1.02, a normalized growth (S. cerevisiae deletion strains, locus YML120C, strain ndi1, hits give low values) of 0.994 and a normalized growth (S. cerevisiae deletion strains, locus YML124C, strain tub3, hits give low values) of 1. It also gave a normalized growth (S. cerevisiae deletion strains, locus YMR058W, strain fet3, hits give low values) of 0.973, a normalized growth (S. cerevisiae deletion strains, locus YMR078C, strain ctf18, hits give low values) of 0.99 and a normalized growth (S. cerevisiae deletion strains, locus YMR125W, strain sto1, hits give low values) of 0.989. For the same molecule, the normalized growth (S. cerevisiae deletion strains, locus YMR129W, hits give low values) was 0.973, the normalized growth (S. cerevisiae deletion strains, locus YMR205C, strain PFK2, hits give low values) was 1.01 and the normalized growth (S. cerevisiae deletion strains, locus YMR223W, strain ubp8, hits give low values) was 1.01. For the same molecule, the normalized growth (S. cerevisiae deletion strains, locus YMR231W, strain pep5, hits give low values) was 0.97, the normalized growth (S. cerevisiae deletion strains, locus YMR263W, strain SAP30, hits give low values) was 1.01 and 1 and the normalized growth (S. cerevisiae deletion strains, locus YMR307W, strain GAS1, hits give low values) was 0.979 and 1.01. For the same molecule, the normalized growth (S. cerevisiae deletion strains, locus YNL067W, strain RPL9B, hits give low values) was 1.01, the normalized growth (S. cerevisiae deletion strains, locus YNL071W, strain lat1, hits give low values) was 0.989 and the normalized growth (S. cerevisiae deletion strains, locus YNL153C, strain GIM3, hits give low values) was 1.01 and 1.04. The normalized growth (S. cerevisiae deletion strains, locus YNL175C, strain NOP13, hits give low values) was 1.03, the normalized growth (S. cerevisiae deletion strains, locus YNL183C, strain NPR1, hits give low values) was 0.953 and the normalized growth (S. cerevisiae deletion strains, locus YNL197C, strain WHI3, hits give low values) was 1. The normalized growth (S. cerevisiae deletion strains, locus YNL209W, strain ssb2, hits give low values) was 1, the normalized growth (S. cerevisiae deletion strains, locus YNL224C, strain SQS1, hits give low values) was 1 and the normalized growth (S. cerevisiae deletion strains, locus YNL233W, strain BNI4, hits give low values) was 1. For the same molecule, the normalized growth (S. cerevisiae deletion strains, locus YNL248C, strain rpa49, hits give low values) was 0.856 (active), the normalized growth (S. cerevisiae deletion strains, locus YNL250W, strain rad50, hits give low values) was 0.995 and the normalized growth (S. cerevisiae deletion strains, locus YNL271C, strain bni1, hits give low values) was 0.993. The normalized growth (S. cerevisiae deletion strains, locus YNL298W, strain CLA4, hits give low values) was 1, the normalized growth (S. cerevisiae deletion strains, locus YNL307C, strain MCK1, hits give low values) was 1.02 and the normalized growth (S. cerevisiae deletion strains, locus YNL322C, strain KRE1 (second series), hits give low values) was 0.992. The normalized growth (S. cerevisiae deletion strains, locus YNL322C, strain KRE1, hits give low values) was 1 and 0.993, the normalized growth (S. cerevisiae deletion strains, locus YNR049C, strain mso1, hits give low values) was 0.98 and the normalized growth (S. cerevisiae deletion strains, locus YNR052C, strain pop2, hits give low values) was 0.988. For the same molecule, the normalized growth (S. cerevisiae deletion strains, locus YOL012C, strain htz1) was 0.829, the normalized growth (S. cerevisiae deletion strains, locus YOL147C, strain pex11, hits give low values) was 1 and the normalized growth (S. cerevisiae deletion strains, locus YOR001W, strain rrp6, hits give low values) was 0.927. It also gave a normalized growth (S. cerevisiae deletion strains, locus YOR061W, strain CKA2, hits give low values) of 1.01, a normalized growth (S. cerevisiae deletion strains, locus YOR069W, strain VPS5, hits give low values) of 1 and a normalized growth (S. cerevisiae deletion strains, locus YOR070C, strain gyp1, hits give low values) of 0.963. The normalized growth (S. cerevisiae deletion strains, locus YOR080W, strain dia2, hits give low values) was 0.968, the normalized growth (S. cerevisiae deletion strains, locus YOR083W, strain WHI5 (second series), hits give low values) was 1.03 and the normalized growth (S. cerevisiae deletion strains, locus YOR083W, strain WHI5, hits give low values) was 1.01. It also gave a normalized growth (S. cerevisiae deletion strains, locus YOR106W, strain vam3, hits give low values) of 1.02, a normalized growth (S. cerevisiae deletion strains, locus YOR136W, strain idh2, hits give low values) of 0.996 and a normalized growth (S. cerevisiae deletion strains, locus YOR144C, strain elg1, hits give low values) of 0.992. The normalized growth (S. cerevisiae deletion strains, locus YOR184W, strain ser1, hits give low values) was 1, the normalized growth (S. cerevisiae deletion strains, locus YOR231W, strain MKK1, hits give low values) was 0.963 and the normalized growth (S. cerevisiae deletion strains, locus YOR265W, strain rbl2, hits give low values) was 1. It also gave a normalized growth (S. cerevisiae deletion strains, locus YOR270C, strain vph1, hits give low values) of 0.964, a normalized growth (S. cerevisiae deletion strains, locus YOR290C, strain snf2, hits give low values) of 1 and a normalized growth (S. cerevisiae deletion strains, locus YOR316C, strain cot1, hits give low values) of 1. For the same molecule, the normalized growth (S. cerevisiae deletion strains, locus YPL051W, strain arl3, hits give low values) was 0.987, the normalized growth (S. cerevisiae deletion strains, locus YPL055C, strain LGE1, hits give low values) was 1.01 and the normalized growth (S. cerevisiae deletion strains, locus YPL078C, strain atp4, hits give low values) was 0.997. The normalized growth (S. cerevisiae deletion strains, locus YPL106C, strain sse1, hits give low values) was 0.987, the normalized growth (S. cerevisiae deletion strains, locus YPL240C, strain hsp82, hits give low values) was 0.976 and the normalized growth (S. cerevisiae deletion strains, locus YPL241C, strain CIN2, hits give low values) was 1.01 and 1. It also gave a normalized growth (S. cerevisiae deletion strains, locus YPL256C, strain CLN2, hits give low values) of 0.953, a normalized growth (S. cerevisiae deletion strains, locus YPR119W, strain clb2, hits give low values) of 0.992 and a normalized growth (S. cerevisiae deletion strains, locus YPR141C, strain kar3, hits give low values) of 0.996. For the same molecule, the normalized growth (S. cerevisiae deletion strains, locus YPR163C, strain tif3, hits give low values) was 1.01, the normalized growth (S. cerevisiae deletion strains, locus YPR167C, strain met16, hits give low values) was 1.01 and the normalized growth (S. cerevisiae deletion strains, strain wtn01, hits give low values) was 0.984. The normalized growth (S. cerevisiae strains, strain wild type, hits give low values) was 1.
